Data from PubChem BioAssay.
Unmarked numbers belong to inactive results. No rule for the calls is given here.

target: Pantothenate synthetase (Mycobacterium tuberculosis (strain ATCC 25618 / H37Rv)) (UniProt P9WIL5); assay: Coupled enzyme confirmation of inhibitors against recombinant Mtb PanC (AID 375); details: coupled enzyme assay; at 10 µM, active compounds read high;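 also: 0% = full reaction with vehicle and 100% = no enzyme background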
Sequence (P9WIL5 whole entry, looked up): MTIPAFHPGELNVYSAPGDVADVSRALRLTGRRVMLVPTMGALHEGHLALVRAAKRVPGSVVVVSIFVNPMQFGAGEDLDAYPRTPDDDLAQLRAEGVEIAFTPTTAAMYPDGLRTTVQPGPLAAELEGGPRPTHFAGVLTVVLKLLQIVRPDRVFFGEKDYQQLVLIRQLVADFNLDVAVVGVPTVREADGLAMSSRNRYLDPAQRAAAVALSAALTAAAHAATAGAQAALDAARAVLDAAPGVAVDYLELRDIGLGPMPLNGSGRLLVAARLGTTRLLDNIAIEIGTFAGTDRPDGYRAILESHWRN

| SMILES | inhibition [%] |
| --- | --- |
| CC(=O)N1CCN(c2ccc(N=Cc3c(O)n(Cc4ccccc4)c(=O)[nH]c3=O)cc2)CC1 | 0 |
| COc1ccccc1NC(=O)Cn1nnc(-c2ccccc2NC(=O)c2ccco2)n1 | 0 |
| CCOc1ccccc1C1CC(c2ccc(Br)cc2)Nc2nc(N)nn21 (stereo not given) | 10 |
| Cc1cc(C)cc(N2CCCn3c2nc2c3c(=O)n(CCN3CCOCC3)c(=O)n2C)c1 | 7 |
| COc1cc(C(=O)Nc2cc(-c3ccccc3)[nH]n2)cc(OC)c1OC | 5 |
| CCOc1ccc(Cl)cc1S(=O)(=O)N1CCCC1 | 0 |
| CCOc1ccc(NS(=O)(=O)c2cc(Cl)ccc2OC)cc1 | 4 |
| COc1ccc(OCCCC(=O)Nc2ccc3c(c2)OCCO3)cc1 | 4 |
| CCOC(=O)c1c(NC(=O)Cn2c(C)nc3ccccc32)sc2c1CCC2 | 0 |
| CCOC(=O)/C=C(\C)Sc1cc(=O)oc2ccccc12 | 6 |
| CC(NC(=O)c1ccccc1NC(=O)c1ccco1)C(=O)O (stereo not given) | 0 |
| Cc1cccc(NC(=O)c2cc(NC(=O)c3ccco3)ccc2Cl)n1 | 0 |
| N/C(=N/O)c1nc(N2CCCCC2)nc(N2CCCCC2)n1 | 0 |
| CC(=O)n1cc(-c2ccncc2)c2ccccc21 | 0 |
| CCN(CC)Cc1csc(C(N)=O)c1 | 5 |
| COc1ccc(-n2c(COc3ccccc3)nnc2SCc2ccc(C#N)cc2)cc1 | 0 |
| COc1ccc(C)cc1NC(=O)c1nnn(Cc2cccc(F)c2)c1N | 13 |
| CCCCn1cnc2c(c1=O)c1nc3ccccc3nc1n2Cc1ccc2c(c1)OCO2 | 0 |
| CCN(Cc1cc2cc(OC)ccc2[nH]c1=O)C(=O)c1ccncc1 | 4 |
| CCOc1cc(C2C(C#N)=C(N)OC(C)=C2C(C)=O)cc(Br)c1O (stereo not given) | 1 |

| SMILES | inhibition [%] |
| --- | --- |
| Cc1ccc(-n2nc(-c3cccs3)cc2C(=O)NCC2CCCO2)c(C)c1 (stereo not given) | 0 |
| CC(=O)N1CCc2cc(S(=O)(=O)NCCC(=O)Nc3cc(C)cc(C)c3)ccc21 | 2 |
| CCOC(=O)Cn1c2c(c(=N)c3ccccc31)CCC2 | 13 |
| CSCSC1=C(C#N)C(c2ccc(Cl)cc2)C(C(C)=O)=C(C)N1 (stereo not given) | 0 |
| O=C(Nc1ccc(F)cc1)NC1CCN(Cc2nnnn2Cc2ccco2)CC1 | 0 |
| CCOC(=O)c1ccc(N(CC(=O)NC2CCCC2)C(=O)CNC(=O)c2ccco2)cc1 | 6 |
| CCOc1ccccc1CNC(=O)CCN1C(=O)COc2ccccc21 | 0 |
| CCOC(=O)C1CCN(CC(=O)c2c(C)[nH]c3ccccc23)CC1 | 1 |
| Clc1ccc(CSc2nnc(Cn3cnc4ccccc43)o2)cc1 | 0 |
| Cc1ccc(-c2nnn(CC(=O)N(Cc3ccco3)C(C(=O)NC(C)(C)C)c3cccs3)n2)o1 (stereo not given) | 0 |
| COc1ccccc1N1CCN(CC(O)c2ccc3cc[nH]c3c2)CC1 (stereo not given) | 5 |
| Cc1cc(Nc2ccccc2F)n2ncnc2n1 | 0 |
| CC(=O)Oc1ccc(-c2ccc(C(=O)O)cc2)cc1 | 4 |
| Cc1ccc(S(=O)(=O)N2CCC(C(=O)N[C@@H](Cc3ccccc3)C(=O)O)CC2)cc1 | 0 |
| CCOc1cc(C2C(C(=O)OC(C)C)=C(C)N=C3SCCC(=O)N32)ccc1OC(C)=O (stereo not given) | 0 |
| O=C(c1ccccc1)N1CCN(Cc2ccccc2Br)CC1 | 3 |
| O=C(CN1C(=O)c2cccc3cccc1c23)Nc1ccccc1C(=O)NCc1ccco1 | 0 |
| COCCCNC(=O)CC1Oc2ccccc2NC1=O (stereo not given) | 0 |
| O=S(=O)(Nc1ccccn1)c1ccc(Oc2ccccc2)cc1 | 1 |
| CCC(=O)N(CCCN(C)C)c1nc(-c2cc(OC)ccc2OC)cs1 | 6 |
